Publication PMC5540273 (PLoS ONE, 2017)

Key:
Settings in all cases: concentration: 1 μM, replicates: in singlicate; n = 1
EPHA4 = system: EPHA4
EPHA5 = system: EPHA5
EPHA6 = system: EPHA6
EPHA7 = system: EPHA7
EPHA8 = system: EPHA8
EPHB1 = system: EPHB1
EPHB2 = system: EPHB2
EPHB3 = system: EPHB3
EPHB4 = system: EPHB4
EPHB6 = system: EPHB6
ERBB2 = system: ERBB2
ERBB3 = system: ERBB3
ERBB4 = system: ERBB4
ERK1 = system: T1, ERK1
T1 construct: gene MAPK3

ERK2 = system: T2, ERK2
T2 construct: gene MAPK1

ERK3 = system: T3, ERK3
T3 construct: gene MAPK6

ERK4 = system: T4, ERK4
T4 construct: gene MAPK4

ERK5 = system: T5, ERK5
T5 construct: gene MAPK7

ERK8 = system: T6, ERK8
T6 construct: gene MAPK15

ERN1 = system: ERN1
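Further: KINOMEscan kinase panel screen.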

Compound | %Inh (EPHA4) | %Inh (EPHA5) | %Inh (EPHA6) | %Inh (EPHA7) | %Inh (EPHA8) | %Inh (EPHB1) | %Inh (EPHB2) | %Inh (EPHB3) | %Inh (EPHB4) | %Inh (EPHB6) | %Inh (ERBB2) | %Inh (ERBB3) | %Inh (ERBB4) | %Inh (ERK1) | %Inh (ERK2) | %Inh (ERK3) | %Inh (ERK4) | %Inh (ERK5) | %Inh (ERK8) | %Inh (ERN1)
Cc1cccc(-c2nc(Nc3ccc4[nH]ncc4c3)c3ccccc3n2)n1 [GW857175] | 0% | 0% | 0% | 0% | 0% | 11% | 0% | 0% | 0% | 43% | 0% | 18% | 0% | 0% | 4% | 0% | 9% | 3% | 21% | 35%
CS(=O)(=O)c1ccc(-c2c(-c3ncn[nH]3)sc(N3CCOCC3)c2C#N)cc1 | 27% | 27% | 32% | 0% | 0% | 6% | 0% | 36% | 42% | 17% | 41% | 13% | 12% | 0% | 37% | 25% | 12% | 0% | 10% | 21%
Clc1cc(Cl)cc(Nc2ccnc(Nc3cc(Cl)cc(Cl)c3)n2)c1 [GSK175726] | 8% | 0% | 13% | 8% | 17% | 1% | 19% | 10% | 28% | 19% | 22% | 0% | 36% | 0% | 0% | 14% | 20% | 0% | 0% | 13%
COC(=O)c1c(-c2ccccc2)c2cc(C(=O)O)ccc2c(=O)n1Cc1ccccc1 | 0% | 0% | 0% | 0% | 0% | 6% | 12% | 0% | 0% | 0% | 0% | 0% | 2% | 0% | 16% | 0% | 0% | 0% | 0% | 0%
COc1ccc(CNC(=O)NC2CCN(c3ccnc(Nc4cc(OC)c(OC)c(OC)c4)n3)C2)cc1 (centres unmarked) [GSK1379748] | 3% | 0% | 0% | 0% | 8% | 20% | 0% | 0% | 0% | 91.8% | 0% | 27% | 9% | 0% | 0% | 0% | 0% | 0% | 0% | 0%
Cc1csc(-c2nc(Nc3ccncc3)c3ccccc3n2)n1 [GW869640] | 8% | 13% | 6% | 6% | 5% | 7% | 0% | 9% | 0% | 28% | 36% | 40% | 0% | 13% | 17% | 4% | 0% | 0% | 32% | 27%
Cn1ccc2ncnc(Oc3cccc(C(=O)Nc4ccccc4)c3)c21 | 4% | 16% | 0% | 0% | 0% | 0% | 0% | 0% | 9% | 0% | 18% | 18% | 0% | 0% | 21% | 0% | 4% | 5% | 6% | 29%
Cc1cccc(-c2nc(C)cc(Nc3ccncc3)n2)n1 [GSK257997] | 2% | 0% | 2% | 7% | 8% | 23% | 0% | 5% | 5% | 0% | 28% | 0% | 30% | 0% | 0% | 19% | 100% | 0% | 0% | 4%
Fc1cc(Cl)ccc1Nc1ccnc2cc(-c3ccc(CN4CCCCC4)o3)ccc12 [GW560116] | 0% | 0% | 24% | 0% | 30% | 12% | 10% | 0% | 12% | 51% | 1% | 31% | 4% | 0% | 0% | 0% | 8% | 0% | 0% | 0%
CCn1c(-c2cccnc2O)nc2cnccc21 [SB-736715] | 0% | 0% | 0% | 0% | 0% | 0% | 6% | 0% | 0% | 0% | 9% | 0% | 25% | 0% | 0% | 0% | 0% | 0% | 0% | 0%
COc1cc2ncn(-c3cc(OCC4CCCO4)c(C(N)=O)s3)c2cc1OC (centres unmarked) [GSK204607] | 7% | 0% | 1% | 0% | 3% | 24% | 0% | 0% | 27% | 23% | 0% | 20% | 0% | 2% | 0% | 20% | 0% | 0% | 0% | 0%
Cc1nnc(-c2ccc3occ(-c4ccc(S(C)=O)cc4)c3c2)[nH]1 (centres unmarked) | 24% | 10% | 34% | 7% | 6% | 0% | 16% | 17% | 16% | 13% | 16% | 6% | 5% | 0% | 8% | 13% | 0% | 0% | 0% | 35%
Cc1c(O)cccc1Nc1ccnc2ccc(C(F)(F)F)cc12.Cl [GW466413] | 0% | 0% | 14% | 0% | 8% | 9% | 0% | 54% | 20% | 0% | 35% | 17% | 0% | 0% | 0% | 0% | 0% | 0% | 8% | 0%
COc1ccc2nc(-c3cccc(C)n3)nc(Nc3ccncc3)c2c1 [GSK204919] | 23% | 0% | 18% | 0% | 9% | 6% | 0% | 14% | 15% | 0% | 0% | 0% | 30% | 2% | 3% | 10% | 15% | 0% | 37% | 0%
Cl.O=C(Nc1cccc(-c2nn3ncccc3c2-c2ccnc(Nc3cccnc3)n2)c1)c1c(F)cccc1F [GSK312879] | 1% | 0% | 1% | 7% | 27% | 13% | 0% | 0% | 12% | 10% | 95.9% | 0% | 93.2% | 8% | 0% | 0% | 16% | 0% | 28% | 4%
CS(=O)(=O)c1ccc(-c2nc3n(c2-c2ccncc2)CCC3)cc1 [SKF-105942] | 20% | 0% | 8% | 10% | 13% | 8% | 9% | 14% | 32% | 0% | 32% | 0% | 0% | 0% | 0% | 0% | 100% | 0% | 0% | 18%
Cl.Oc1ccc(-c2nc(-c3ccccc3)[nH]c2-c2ccncc2)cc1 [SB-428218] | 30% | 0% | 35% | 0% | 4% | 0% | 4% | 25% | 45% | 25% | 57% | 31% | 27% | 0% | 0% | 0% | 16% | 38% | 0% | 0%
O=C(Nc1n[nH]c2cc(-c3cccc(F)c3F)ccc12)C1CC1 [SB-733894] | 1% | 0% | 0% | 0% | 0% | 0% | 20% | 10% | 62% | 31% | 0% | 0% | 27% | 0% | 0% | 0% | 0% | 11% | 28% | 5%
Cc1cc(N2Cc3ccccc3C2)nc(Nc2ccc(S(=O)(=O)N3CCOCC3)cc2)n1.Cl [GSK1669917] | 0% | 0% | 0% | 0% | 7% | 0% | 0% | 0% | 6% | 10% | 0% | 0% | 26% | 0% | 0% | 0% | 19% | 0% | 0% | 0%
